ChEMBL document CHEMBL3433997, “St. Jude Leishmania screening dataset” (2016)

Target: Solute carrier family 2, facilitated glucose transporter member 1 (Homo sapiens) (UniProt P11166)
Experiment: ST_JUDE_LEISH: Cytotoxicity at 2uM final concentration against transgenic Leishmania Mexicana promastigotes LmGLUT1 that are glucose transport deficient and complemented with the human glucose transporter GLUT1. Activity is measured by DNA content using SYBR green in vitro
Format: functional

Chain of Solute carrier family 2, facilitated glucose transporter member 1 (Homo sapiens) (P11166 whole entry): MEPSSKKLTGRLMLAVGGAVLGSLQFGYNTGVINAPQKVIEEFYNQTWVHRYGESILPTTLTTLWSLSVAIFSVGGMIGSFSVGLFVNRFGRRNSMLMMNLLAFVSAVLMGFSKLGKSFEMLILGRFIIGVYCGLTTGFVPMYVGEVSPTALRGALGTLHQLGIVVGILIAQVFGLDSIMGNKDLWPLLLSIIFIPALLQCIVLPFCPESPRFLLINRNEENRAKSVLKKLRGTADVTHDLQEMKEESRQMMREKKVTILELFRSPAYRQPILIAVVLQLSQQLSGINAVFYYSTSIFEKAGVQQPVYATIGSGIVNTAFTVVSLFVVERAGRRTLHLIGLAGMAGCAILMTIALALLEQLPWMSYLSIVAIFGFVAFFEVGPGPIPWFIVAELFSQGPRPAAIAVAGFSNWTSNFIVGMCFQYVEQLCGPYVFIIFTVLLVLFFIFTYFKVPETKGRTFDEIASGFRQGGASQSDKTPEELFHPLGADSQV

In order of falling inhibition:
1. Cc1ccccc1Nc1nc(Nc2ccccc2)c2ccccc2n1  38.8%
2. Cc1cccc2nc(-c3ccc(-c4ccc(NC(=O)NCc5cccc(F)c5)cc4)s3)[nH]c12  7.99%
3. CC[C@@]1(O)C(=O)OCc2c1cc1n(c2=O)Cc2c-1nc1cc3c(cc1c2CN1CCN(C)CC1)OCCO3  7.46%
4. CCCCCCn1c(Sc2ccc(C#N)c([N+](=O)[O-])c2)nnc1-c1cccs1  5.52%
5. COc1ccc(-c2ccc(NC(=O)c3ccc(Cl)cc3)cc2)cc1CN1CCCN(C)CC1  5.26%
6. CCOc1ccc2c(=NN=Cc3cccc(OC)c3OC)cc(C)[nH]c2c1  4.91%
7. CC(=O)c1cccc2[nH]c(C(=O)NC3CCC(CCN4CCc5ccc(C#N)cc5C4)CC3)cc12 (centres undefined)  4.5%
8. CCn1c(-c2nonc2N)nc2c(-c3cccc(NC(=O)Nc4cccc(Cl)c4)c3)ncc(OCCCN)c21  4.22%
9. OC(CNc1ccnc(Nc2cccc(Cl)c2)n1)c1cccc(F)c1 (centres undefined)  3.71%
10. CCCC(C)NC[C@@H](O)[C@H](Cc1ccccc1)NC(=O)c1cc(C2CCCC2)cc(N2CCCCS2(=O)=O)c1 (some centres undefined)  3.4%
11. CC(C)C[C@H](NC(=O)c1cc2ccccc2s1)C(=O)N[C@H]1CCN(Cc2ccc(OCCCN(C)C)c(Cl)c2)C1  3.21%
12. O=C(Nc1cccc(F)c1)NC1CCN(c2ccnc3cc(Cl)ccc23)C1 (centres undefined)  2.72%
13. CC(=O)Nc1ccc(Nc2cc(C)nc(Nc3ccc(NC(C)=O)cc3)n2)cc1  2.12%
14. Cc1cccc2nc(O)c([N+](=O)[O-])c(O)c12  2.09%
15. CC(=NO)C1=C(O)C(c2ccccc2)N(c2ccccc2)C1=O (centres undefined)  1.86%
16. COc1ccc(Nc2nccc(NCC(O)c3cccc(C(F)(F)F)c3)n2)cc1 (centres undefined)  1.24%
17. CCN(CC)/C(=N/C(=N)Nc1ccc(Cl)c(Cl)c1)NCCCCCCN/C(=N\C(=N)Nc1ccc(Cl)c(Cl)c1)N(CC)CC  1.15%
18. CCNc1cc(C(=O)N[C@@H](Cc2cccc(F)c2)[C@H](O)CNC(C)CCCC(C)C)cc(N2CCCCS2(=O)=O)c1 (some centres undefined)  1.15%
19. CCc1c(C)nc(-n2nc(C)cc2NC(=O)CCc2ccccc2)[nH]c1=O  0.86%
20. Oc1cc(NCCCNC2CCc3c(Cl)cc(Cl)cc32)nc2ccccc12 (centres undefined)  0.63%
21. c1ccc(-n2cncn2)cc1  0.46%
22. C=CCc1cccc(OC)c1OCCCON1C(=N)N=C(N)NC1(C)C  -0.04%
23. Cc1cccc2nc(-c3ccc(-c4cccc(NC(=O)NCc5cccc(F)c5)c4)s3)[nH]c12  -1.66%
24. O=C1c2ccccc2-n2c1nc1ccccc1c2=O  -2.52%

Target: Hexose transporter 1 (Plasmodium falciparum) (UniProt O97467)
Experiment: ST_JUDE_LEISH: Cytotoxicity at 2uM final concentration against transgenic Leishmania Mexicana promastigotes LmPfHT that are glucose transport deficient and complemented with the Plasmodium falciparum hexose transporter. Activity is measured by DNA content using SYBR green in vitro
Format: functional

In order of rising inhibition:
1. COc1cccc2c(NN=Cc3cccc(Cl)c3)ccnc12  -3.77%
2. OCCN1CCN(C2Cc3ccc(F)cc3Sc3ccc(Cl)cc32)CC1 (centres undefined)  -3.09%
3. O=C1c2ccccc2-n2c1nc1ccccc1c2=O  -2.55%
4. CCN(CC)/C(=N/C(=N)Nc1ccc(Cl)c(Cl)c1)NCCCCCCN/C(=N\C(=N)Nc1ccc(Cl)c(Cl)c1)N(CC)CC  -1.65%
5. O=C(Nc1ccc(N2CCCN(Cc3cccc(F)c3)CC2)cc1)c1cccs1  -0.87%
6. Cc1[nH]c(C)c(-c2ccc(OCCn3cnc(Cl)c3Cl)cc2)c(=O)c1Br  -0.56%
7. Cc1cccc2nc(-c3ccc(-c4cccc(NC(=O)NCc5cccc(F)c5)c4)s3)[nH]c12  -0.47%
8. NCC1CCCN1Cc1ccc(-c2ccc(-c3nc4cc(C(F)(F)F)ccc4[nH]3)s2)cc1 (centres undefined)  -0.28%
9. COc1ccc(C(=O)N2CCC(C(=O)NC(C)c3ccc(-n4ccnc4)cc3)CC2)c2ccccc12 (centres undefined)  -0.1%
10. Oc1cc(NCCCNC2CCc3c(Cl)cc(Cl)cc32)nc2ccccc12 (centres undefined)  0.11%
11. C=CCc1cccc(OC)c1OCCCON1C(=N)N=C(N)NC1(C)C  0.37%
12. CCN(CCCN1CCCCC1)c1cc(C)nc(Nc2ccc(C)cc2C(F)(F)F)n1  0.39%
13. Fc1ccc(-c2cc(NCCCn3ccnc3)nc(-c3cccnc3)n2)cc1  0.82%
14. CCCc1cn2c3c(cc(C(=O)N[C@@H](Cc4ccccc4)[C@H](O)CNC4CCCCC4)cc13)N(CC)S(=O)(=O)CC2  0.94%
15. O=C(N/N=C/c1nc2ccccc2[nH]1)c1cccc([N+](=O)[O-])c1  1%
16. c1ccc(-n2cncn2)cc1  1.47%
17. Cc1cccc2nc(O)c([N+](=O)[O-])c(O)c12  1.72%
18. CN1CCN(c2ccc(Cl)cc2NC(=O)C2COc3ccccc3O2)CC1 (centres undefined)  1.77%
19. Cn1ncc2c3c(CCN4CCC(NCc5cc6c(cn5)OCCO6)CC4)c(Cl)cnc3ccc21  1.93%
20. CC(=NO)C1=C(O)C(c2ccccc2)N(c2ccccc2)C1=O (centres undefined)  2.06%
21. COc1ccc(Nc2nccc(NCC(O)c3cccc(C(F)(F)F)c3)n2)cc1 (centres undefined)  2.47%
22. O=C(Nc1cccc(F)c1)NC1CCN(c2ccnc3cc(Cl)ccc23)C1 (centres undefined)  2.74%
23. CCc1c(C)nc(-n2nc(C)cc2NC(=O)CCc2ccccc2)[nH]c1=O  2.79%
24. CCNc1cc(C(=O)N[C@@H](Cc2cccc(F)c2)[C@H](O)CNC(C)CCCC(C)C)cc(N2CCCCS2(=O)=O)c1 (some centres undefined)  2.92%
25. CC(C)C[C@H](NC(=O)c1cc2ccccc2s1)C(=O)N[C@H]1CCN(Cc2ccc(OCCCN(C)C)c(Cl)c2)C1  2.95%
26. CCCC(C)NC[C@@H](O)[C@H](Cc1ccccc1)NC(=O)c1cc(C2CCCC2)cc(N2CCCCS2(=O)=O)c1 (some centres undefined)  3.66%
27. CCn1c(-c2nonc2N)nc2c(-c3cccc(NC(=O)Nc4cccc(Cl)c4)c3)ncc(OCCCN)c21  3.86%
28. Cc1cc(S(=O)(=O)N2CCCCC(c3ccc(C(F)(F)F)cc3)=N2)c(Cl)cc1Cl  4.02%
29. CC(=O)c1cccc2[nH]c(C(=O)NC3CCC(CCN4CCc5ccc(C#N)cc5C4)CC3)cc12 (centres undefined)  4.09%
30. OC(CNc1ccnc(Nc2cccc(Cl)c2)n1)c1cccc(F)c1 (centres undefined)  4.41%
31. COc1ccc(-c2ccc(NC(=O)c3ccc(Cl)cc3)cc2)cc1CN1CCCN(C)CC1  4.81%
32. CC(=O)Nc1ccc(Nc2cc(C)nc(Nc3ccc(NC(C)=O)cc3)n2)cc1  5.08%
33. CCOc1ccc2c(=NN=Cc3cccc(OC)c3OC)cc(C)[nH]c2c1  5.53%
34. O=C(Nc1cc2cc(-c3ccc(CN4CCCCC4)cc3)ccc2n2cnnc12)NC1CCCC1  6.44%
35. CCCCCCn1c(Sc2ccc(C#N)c([N+](=O)[O-])c2)nnc1-c1cccs1  6.91%
36. Cc1ccc(Sc2ccc(NC(=O)CN3CCN(C(=O)c4ccco4)CC3)cc2)cc1C  9.65%
37. Cc1cccc2nc(-c3ccc(-c4ccc(NC(=O)NCc5cccc(F)c5)cc4)s3)[nH]c12  9.74%
38. OC(CNCc1ccccc1OCc1ccccc1)c1cc(C(F)(F)F)cc(C(F)(F)F)c1 (centres undefined)  10.9%
39. CC[C@@]1(O)C(=O)OCc2c1cc1n(c2=O)Cc2c-1nc1cc3c(cc1c2CN1CCN(C)CC1)OCCO3  15%
40. Cc1ccccc1Nc1nc(Nc2ccccc2)c2ccccc2n1  44%
